Among the data in PubChem BioAssay (EPA / NIEHS) are outcome and AC50 values, retold here.

A short description of test [1]: ATG_AP_1_CIS: Attagene CIS-FACTORIAL HepG2 Assay for human Activator Protein 1 (AP-1) (AID 2282931). Conditions: HepG2 Attagene cis-factorial AP-1 reporter mRNA; actives raise or lower the signal. The essentials:
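We transfected HepG2 cells transiently with a set of cis-regulated reporter transcription units, dosed them for 24 h, and quantified reporter mRNA via RT-PCR and capillary electrophoresis, scoring gain or loss of signal relative to DMSO.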

Test [2] can be described thus: ATG_Ets_CIS: Attagene CIS-FACTORIAL HepG2 Assay for human Erythroblast Transformation Specific (ETS) (AID 2282941). Conditions: HepG2 ETS cis-reporter transcription, actives raise or lower the signal. The method in brief:
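HepG2 cells transfected with multiple cis-regulated reporter units measuring endogenous ETS-driven transcription, 24 h after dosing. Reporter mRNA quantified by RT-PCR with capillary electrophoresis; bidirectional fit relative to DMSO.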

For test [3], the target named is Hepatocyte nuclear factor 3-beta (Homo sapiens) (UniProt Q9Y261). Nature of the test: ATG_FoxA2_CIS: Attagene CIS-FACTORIAL HepG2 Assay for human Forkhead box A2 (FOXA2) (AID 2282942). As to conditions: HepG2 cis-reporter transcription factor activity, 24 h; actives raise or lower the signal. The method in brief:
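Multiplexed cis-element reporter assay in transiently transfected HepG2. Twenty-four hours post-dosing, RNA was reverse-transcribed, amplified, FAM-labelled, HpaI-digested and separated by CE. Activity gain or loss relative to DMSO.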

The nature of test [4]: ATG_FoxO_CIS: Attagene CIS-FACTORIAL HepG2 Assay for human Forkhead box O (FoxO) (AID 2282943). Conditions: HepG2 Attagene cis-reporter, FoxO element, mRNA; actives raise or lower the signal. The essentials:
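Values reflect reporter mRNA induction or loss in HepG2 cells 24 h post-dosing, fitted bidirectionally with DMSO as negative control and baseline. Detection used RT-PCR and fluorescence capillary electrophoresis.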

A short description of test [5]: ATG_GATA_CIS: Attagene CIS-FACTORIAL HepG2 Assay for human GATA Binding Protein (AID 2282944). Conditions: HepG2 GATA cis-element reporter, Attagene multiplex mRNA; actives raise or lower the signal. The essentials: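 HepG2 cells transiently transfected with multiplexed cis-element reporter units reflecting endogenous transcription factor activity; reporter mRNA measured after 24 h dosing by RT-PCR, 6-FAM labeling, HpaI digestion and capillary electrophoresis. Bidirectional fitting versus DMSO baseline.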

Test [6] deals with Paired box protein Pax-6 (Homo sapiens) (UniProt P26367). Nature of the test: ATG_Pax6_CIS: Attagene CIS-FACTORIAL HepG2 Assay for human Paired Box 6 (PAX6) (AID 2282956). Conditions: HepG2 CIS-FACTORIAL PAX6 reporter transcription, RNA readout; actives raise or lower the signal. The essentials:
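HepG2 cells transiently transfected with cis-promoter-driven multiplexed reporter units sensing endogenous transcription factor activity; 24 h chemical exposure. Reporter mRNA quantified by RT-PCR, 6-FAM labelling, HpaI digestion and capillary electrophoresis; bidirectional fit versus DMSO baseline.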

Test [7] in a line: ATG_PPRE_CIS: Attagene CIS-FACTORIAL HepG2 Assay for human Peroxisome Proliferator-activated Response Element (PPRE) (AID 2282958). Conditions: HepG2 PPRE cis-element reporter, Attagene transcription factor profiling; actives raise or lower the signal. The essentials: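 DMSO served as negative control and baseline for bidirectional curve fitting. Signal came from PPRE-regulated reporter mRNA in HepG2 cells, measured 24 h post-dosing by RT-PCR, 6-FAM primer extension and capillary electrophoresis.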

Test [8] in a line: ATG_SREBP_CIS: Attagene CIS-FACTORIAL HepG2 Assay for human Sterol Regulatory Element Binding (SREBP) (AID 2282962). As to conditions: HepG2 Attagene cis-factorial SREBP reporter, mRNA; actives raise or lower the signal. The method in brief: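 HepG2 cells transiently transfected with multiplexed cis-promoter reporter units sensing endogenous transcription factors; reporter mRNA measured 24 h after dosing by RT-PCR, 6-FAM labeling, HpaI digestion and capillary electrophoresis. Bidirectional fit versus DMSO.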

In test [9] the target is Oxysterols receptor LXR-beta (Homo sapiens) (UniProt P55055). Nature of the test: ATG_LXRb_TRANS: Attagene TRANS-FACTORIAL HepG2 Assay for human Liver X Receptor beta (LXRb) (AID 2282981; active = hit-call score of the fitted dose curve at least 0.9, where 1 is the maximum). Conditions: HepG2 Attagene TRANS GAL4-LXRb reporter, mRNA. The method in brief:
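In this TRANS format, exogenous chimeric NR-Gal4 protein activity, not endogenous factors, drives reporter expression in transfected human HepG2 cells. Exposure lasted 24 h; reporter mRNA was read by fluorescent capillary electrophoresis.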

A short description of test [10]: ATG_M_32_TRANS: Attagene TRANS-FACTORIAL HepG2 Assay for M32 Transcription Factor (Internal Marker) (AID 2282984; active = hit-call score of the fitted dose curve at least 0.9, where 1 is the maximum;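 note: transcript level of a background control reporter unit measured by RT-PCR and capillary electrophoresis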). Conditions: HepG2 Attagene TRANS M32 internal marker reporter. The method in brief:
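Human hepatoma HepG2, transient MRTU transfection, 24 h treatment. RNA → RT-PCR → fluorescent primer extension → HpaI digest (2 h, 37 C) → CE. Positive-direction fit vs DMSO.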

Test [11] concerns the target Nuclear receptor subfamily 4 group A member 2 (Homo sapiens) (UniProt P43354). Nature of the test: ATG_NURR1_TRANS: Attagene TRANS-FACTORIAL HepG2 Assay for human Nuclear Receptor Related Protein 1 (NURR1) (AID 2282985; active = hit-call score of the fitted dose curve at least 0.9, where 1 is the maximum). Conditions: HepG2 Attagene TRANS reporter, mRNA readout. The essentials:
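After 24 h chemical dosing, total RNA from transiently transfected HepG2 cells was reverse-transcribed and reporter cDNA PCR-amplified, FAM-labelled and analysed by capillary electrophoresis. Activity fitted in positive direction, DMSO as negative control.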

In test [12] the target is human Thyroid Receptor alpha (THRa1), THRA (gene 7067) (UniProt P10827). Nature of the test: ATG_THRa1_TRANS: Attagene TRANS-FACTORIAL HepG2 Assay for human Thyroid Receptor alpha (THRa1) (AID 2283014; active = hit-call score of the fitted dose curve at least 0.9, where 1 is the maximum). The essentials:
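Reporter transcript induction, read by capillary electrophoresis of 6-FAM-labelled RT-PCR products, reflects activity of a transfected THRa1-Gal4 fusion in HepG2 liver cells. Cells were dosed for 24 h; activity was fitted in the positive direction against DMSO.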

For test [13], the target named is Cellular tumor antigen p53 (Homo sapiens) (UniProt P04637). Nature of the test: TOX21_p53_BLA_p2_ratio: Tox21 HCT-116 p53 Agonism Beta-lactamase Assay, Ratio, Phase 2 (AID 2283592; active = hit-call score of the fitted dose curve at least 0.9, where 1 is the maximum). The method in brief: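 HCT116 p53-bla; 4000 cells/well; 5 h pre-incubation; cpd in DMSO, 217-fold dilution; 16 h 37C/5% CO2; CCF4-AM 2 h RT; Ex 405, Em 460/530 ratio; DMSO = baseline; positive fitting direction.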
Chain of Cellular tumor antigen p53 (Homo sapiens) (P04637 whole entry, looked up): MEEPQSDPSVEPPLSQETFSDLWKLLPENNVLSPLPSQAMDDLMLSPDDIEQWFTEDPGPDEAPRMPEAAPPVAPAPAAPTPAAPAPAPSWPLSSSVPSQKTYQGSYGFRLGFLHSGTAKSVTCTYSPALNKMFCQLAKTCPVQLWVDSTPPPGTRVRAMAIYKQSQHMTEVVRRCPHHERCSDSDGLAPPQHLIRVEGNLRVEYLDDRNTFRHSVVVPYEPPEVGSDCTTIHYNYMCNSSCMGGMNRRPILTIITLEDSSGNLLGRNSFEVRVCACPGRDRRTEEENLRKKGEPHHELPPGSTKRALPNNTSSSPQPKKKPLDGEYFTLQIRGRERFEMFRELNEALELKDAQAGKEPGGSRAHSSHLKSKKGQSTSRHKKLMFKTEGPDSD

Test [14] has the same target. As to the kind of experiment: TOX21_p53_BLA_p5_ratio: Tox21 HCT-116 p53 Agonism Beta-lactamase Assay, Ratio, Phase 5 (AID 2283599; active = hit-call score of the fitted dose curve at least 0.9, where 1 is the maximum). The method in brief: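 HCT-116 cells carrying a p53-inducible beta-lactamase reporter were seeded at 4000 cells/well and dosed after 5 h with compound in DMSO (217-fold dilution). After 16 h at 37C, CCF4-AM substrate was added for 2 h, and the 460/530 nm emission ratio was scored as gain-of-signal versus DMSO.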

Test [15] in a line: TOX21_p53_BLA_p5_viability: Viability Assessment in the Tox21 HCT-116 p53 Agonism Beta-lactamase Assay, Phase 5 (AID 2283600; active = hit-call score of the fitted dose curve at least 0.9, where 1 is the maximum). The essentials:
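4000 cells/well; 5 h pre-incubation; DMSO compounds pin-transferred, 217-fold dilution; 16 h, 37C/5% CO2; CCF4-AM 2 h RT; CellTiter-Glo 30 min RT; luminescence.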

Test [16] can be described thus: ATG_CMV_CIS: Attagene CIS-FACTORIAL HepG2 Assay for human CMV (Internal Marker) (AID 2282928).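 Note: endpoint acts as a background internal control marker rather than a target.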 Conditions: HepG2 CMV promoter reporter, transcription factor profiling; actives raise or lower the signal. The method in brief: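 CMV internal-marker background readout in transiently transfected HepG2 cells bearing cis-regulated reporter units. Reporter mRNA is measured 24 h after dosing by RT-PCR and capillary electrophoresis, with bidirectional fitting against DMSO.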

The target in test [17] is Hepatocyte nuclear factor 4-alpha (Homo sapiens) (UniProt P41235). Nature of the test: ATG_HNF4a_TRANS: Attagene TRANS-FACTORIAL HepG2 Assay for human Hepatocyte Nuclear Factor 4 alpha (HNF4a) (AID 2282982; active = hit-call score of the fitted dose curve at least 0.9, where 1 is the maximum). Conditions: HepG2 HNF4a transactivation reporter, mRNA readout. The method in brief: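 Cells used were human HepG2, transiently carrying GAL4-UAS reporter units read out against exogenous NR-GAL4 chimeras. Reporter transcript levels after 24 h dosing were quantified by fluorescent RT-PCR and capillary electrophoresis.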
Chain of Hepatocyte nuclear factor 4-alpha (Homo sapiens) (P41235 whole entry, looked up, the tested form may be a part): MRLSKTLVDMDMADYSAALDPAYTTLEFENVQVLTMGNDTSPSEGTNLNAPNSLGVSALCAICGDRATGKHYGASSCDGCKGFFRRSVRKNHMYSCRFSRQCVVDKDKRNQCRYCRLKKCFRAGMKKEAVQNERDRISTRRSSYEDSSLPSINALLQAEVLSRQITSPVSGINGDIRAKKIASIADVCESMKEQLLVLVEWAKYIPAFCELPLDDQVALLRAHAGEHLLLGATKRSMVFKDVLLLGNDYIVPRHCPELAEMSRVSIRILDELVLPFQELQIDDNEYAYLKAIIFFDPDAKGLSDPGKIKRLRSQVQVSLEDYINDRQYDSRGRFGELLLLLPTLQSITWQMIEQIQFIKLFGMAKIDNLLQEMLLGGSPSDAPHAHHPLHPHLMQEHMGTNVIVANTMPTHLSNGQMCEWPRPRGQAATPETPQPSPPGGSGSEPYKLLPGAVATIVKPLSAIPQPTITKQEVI

Test [18] is described as follows: ATG_M_06_TRANS: Attagene TRANS-FACTORIAL HepG2 Assay for M06 Transcription Factor (Internal Marker) (AID 2282983; active = hit-call score of the fitted dose curve at least 0.9, where 1 is the maximum). Conditions: HepG2 Attagene TRANS M06 internal marker reporter. The essentials:
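Transfect HepG2 with MRTUs → dose compounds 24 h → isolate RNA, oligo(dT) RT → PCR with reporter primers → 6-FAM primer extension → HpaI digest → CE fragment analysis. Positive direction vs DMSO.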

Test [19] deals with Retinoic acid receptor RXR-alpha (Homo sapiens) (UniProt P19793). As to the kind of experiment: ATG_RXRa_TRANS: Attagene TRANS-FACTORIAL HepG2 Assay for human Retinoid X Receptor alpha (RXRa) (AID 2283012; active = hit-call score of the fitted dose curve at least 0.9, where 1 is the maximum). The essentials:
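Transient transfection of human HepG2 with multiple GAL4-UAS reporter constructs; 24 h compound exposure; total RNA isolated, reverse-transcribed, PCR-amplified, 6-FAM labelled, HpaI-cut, resolved by capillary electrophoresis. Positive-direction fit versus DMSO.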

The target in test [20] is human Peroxisome Proliferator-activated Receptor alpha (PPARa), PPARA (gene 5465) (UniProt Q07869). As to the kind of experiment: ATG_PPARa_TRANS: Attagene TRANS-FACTORIAL HepG2 Assay for human Peroxisome Proliferator-activated Receptor alpha (PPARa) (AID 2283001; active = hit-call score of the fitted dose curve at least 0.9, where 1 is the maximum;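 note: potency for gain of reporter signal over DMSO so agonist or activator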). The method in brief:
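Gain-of-signal endpoint: reporter mRNA induction relative to DMSO, detected by fluorescent RT-PCR and capillary electrophoresis. HepG2 cells transiently carried GAL4-UAS-driven reporter units plus NR-Gal4 fusion; exposure lasted 24 h.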

Results filed as inconclusive are left out. Active and inactive are the calls of the source. Rule for the calls, unless noted: active = hit-call score of the fitted dose curve at least 0.9, where 1 is the maximum; inactive = score below 0.9.

Chain of Hepatocyte nuclear factor 3-beta (Homo sapiens) (Q9Y261 whole entry, looked up): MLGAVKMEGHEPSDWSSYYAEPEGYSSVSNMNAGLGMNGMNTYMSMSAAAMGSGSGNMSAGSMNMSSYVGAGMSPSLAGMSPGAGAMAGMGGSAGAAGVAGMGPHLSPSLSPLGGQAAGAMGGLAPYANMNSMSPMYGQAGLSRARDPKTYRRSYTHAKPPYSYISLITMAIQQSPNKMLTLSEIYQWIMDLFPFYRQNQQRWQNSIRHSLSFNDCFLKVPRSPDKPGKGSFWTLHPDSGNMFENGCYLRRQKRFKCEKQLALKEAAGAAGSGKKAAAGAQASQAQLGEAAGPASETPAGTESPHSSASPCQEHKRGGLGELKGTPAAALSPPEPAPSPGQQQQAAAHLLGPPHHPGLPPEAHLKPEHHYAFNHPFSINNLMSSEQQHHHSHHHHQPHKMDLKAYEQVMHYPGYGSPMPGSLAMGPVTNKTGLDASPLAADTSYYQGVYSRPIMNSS
Chain of Paired box protein Pax-6 (Homo sapiens) (P26367 whole entry, looked up): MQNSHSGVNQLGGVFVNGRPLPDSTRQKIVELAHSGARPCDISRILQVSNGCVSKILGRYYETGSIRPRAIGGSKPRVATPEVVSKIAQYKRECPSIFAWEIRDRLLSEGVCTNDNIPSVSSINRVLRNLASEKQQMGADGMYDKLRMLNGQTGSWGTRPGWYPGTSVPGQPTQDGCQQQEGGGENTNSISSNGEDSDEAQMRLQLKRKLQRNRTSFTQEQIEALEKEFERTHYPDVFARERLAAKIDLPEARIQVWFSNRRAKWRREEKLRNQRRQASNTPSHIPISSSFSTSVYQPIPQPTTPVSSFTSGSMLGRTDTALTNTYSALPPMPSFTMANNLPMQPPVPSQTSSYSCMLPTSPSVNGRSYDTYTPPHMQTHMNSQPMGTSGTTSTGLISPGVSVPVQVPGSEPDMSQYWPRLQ
Chain of Nuclear receptor subfamily 4 group A member 2 (Homo sapiens) (P43354 whole entry, looked up): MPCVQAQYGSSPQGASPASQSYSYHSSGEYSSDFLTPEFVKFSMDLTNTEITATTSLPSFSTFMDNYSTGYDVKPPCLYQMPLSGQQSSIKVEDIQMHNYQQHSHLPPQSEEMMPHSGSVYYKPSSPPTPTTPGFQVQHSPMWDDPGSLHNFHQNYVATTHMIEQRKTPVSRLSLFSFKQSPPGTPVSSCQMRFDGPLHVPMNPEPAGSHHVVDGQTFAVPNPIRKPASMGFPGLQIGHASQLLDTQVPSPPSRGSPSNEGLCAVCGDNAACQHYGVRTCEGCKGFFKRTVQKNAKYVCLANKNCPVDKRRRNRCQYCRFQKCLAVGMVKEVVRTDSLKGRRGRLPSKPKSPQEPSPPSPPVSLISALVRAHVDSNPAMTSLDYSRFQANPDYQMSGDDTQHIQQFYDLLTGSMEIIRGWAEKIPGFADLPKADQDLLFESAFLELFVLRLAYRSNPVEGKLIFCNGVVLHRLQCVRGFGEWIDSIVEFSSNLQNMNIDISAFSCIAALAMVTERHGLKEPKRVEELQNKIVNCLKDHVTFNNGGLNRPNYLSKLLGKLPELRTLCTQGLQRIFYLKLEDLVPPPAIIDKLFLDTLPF
Chain of human Thyroid Receptor alpha (THRa1), THRA (gene 7067) (P10827 whole entry, looked up, the tested form may be a part): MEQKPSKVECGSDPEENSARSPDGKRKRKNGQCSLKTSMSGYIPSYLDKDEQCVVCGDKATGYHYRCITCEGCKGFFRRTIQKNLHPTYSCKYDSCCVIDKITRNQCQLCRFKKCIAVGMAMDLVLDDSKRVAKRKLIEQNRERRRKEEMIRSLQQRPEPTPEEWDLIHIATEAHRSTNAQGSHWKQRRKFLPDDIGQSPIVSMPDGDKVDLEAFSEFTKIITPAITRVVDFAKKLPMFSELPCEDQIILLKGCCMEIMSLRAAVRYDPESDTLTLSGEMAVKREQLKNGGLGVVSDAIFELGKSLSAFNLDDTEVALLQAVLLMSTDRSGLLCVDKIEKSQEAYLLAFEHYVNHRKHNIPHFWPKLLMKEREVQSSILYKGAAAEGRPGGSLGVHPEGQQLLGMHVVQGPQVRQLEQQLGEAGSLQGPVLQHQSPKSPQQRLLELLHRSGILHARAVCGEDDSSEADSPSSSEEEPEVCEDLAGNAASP
Chain of Retinoic acid receptor RXR-alpha (Homo sapiens) (P19793 whole entry, looked up, the tested form may be a part): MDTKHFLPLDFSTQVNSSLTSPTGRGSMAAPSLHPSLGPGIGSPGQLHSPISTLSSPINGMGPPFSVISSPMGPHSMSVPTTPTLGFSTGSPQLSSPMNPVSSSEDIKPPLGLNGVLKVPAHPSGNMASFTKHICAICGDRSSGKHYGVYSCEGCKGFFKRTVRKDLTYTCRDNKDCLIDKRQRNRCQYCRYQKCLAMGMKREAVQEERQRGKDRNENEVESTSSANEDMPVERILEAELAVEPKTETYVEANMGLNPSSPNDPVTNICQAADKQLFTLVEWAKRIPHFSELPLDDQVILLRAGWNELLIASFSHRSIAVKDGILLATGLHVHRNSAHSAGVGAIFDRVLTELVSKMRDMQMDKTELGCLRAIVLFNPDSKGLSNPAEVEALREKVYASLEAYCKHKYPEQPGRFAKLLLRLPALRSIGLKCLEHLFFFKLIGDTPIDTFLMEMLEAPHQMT
Chain of Oxysterols receptor LXR-beta (Homo sapiens) (P55055 whole entry, looked up, the tested form may be a part): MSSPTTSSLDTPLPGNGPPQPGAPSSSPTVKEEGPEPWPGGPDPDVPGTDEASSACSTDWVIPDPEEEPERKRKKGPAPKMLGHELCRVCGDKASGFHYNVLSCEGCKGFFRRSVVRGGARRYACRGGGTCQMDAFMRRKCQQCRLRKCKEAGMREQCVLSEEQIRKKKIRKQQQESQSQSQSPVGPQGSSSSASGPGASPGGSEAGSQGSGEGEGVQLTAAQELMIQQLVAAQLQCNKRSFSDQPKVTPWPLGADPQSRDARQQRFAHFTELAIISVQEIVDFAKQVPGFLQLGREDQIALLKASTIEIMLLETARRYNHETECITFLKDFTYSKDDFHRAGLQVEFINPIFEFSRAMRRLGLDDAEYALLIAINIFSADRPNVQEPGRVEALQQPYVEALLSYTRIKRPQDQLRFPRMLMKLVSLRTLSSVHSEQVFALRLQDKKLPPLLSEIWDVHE
Chain of human Peroxisome Proliferator-activated Receptor alpha (PPARa), PPARA (gene 5465) (Q07869 whole entry, looked up, the tested form may be a part): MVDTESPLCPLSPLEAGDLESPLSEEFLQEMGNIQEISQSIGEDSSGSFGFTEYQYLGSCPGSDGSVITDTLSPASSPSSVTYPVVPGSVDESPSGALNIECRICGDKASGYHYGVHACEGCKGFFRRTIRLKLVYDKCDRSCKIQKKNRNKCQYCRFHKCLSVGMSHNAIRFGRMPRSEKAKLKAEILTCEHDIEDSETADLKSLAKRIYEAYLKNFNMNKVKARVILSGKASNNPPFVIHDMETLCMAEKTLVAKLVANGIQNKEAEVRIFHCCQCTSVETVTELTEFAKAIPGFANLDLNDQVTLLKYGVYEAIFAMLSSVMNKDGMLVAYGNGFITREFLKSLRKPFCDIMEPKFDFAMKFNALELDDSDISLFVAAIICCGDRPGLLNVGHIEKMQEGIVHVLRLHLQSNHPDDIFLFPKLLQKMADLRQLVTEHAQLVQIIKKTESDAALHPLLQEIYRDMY

Take `CCCCNP(N)(N)=S`: the compound was classed as inactive in [1], in [2], in test [3], in test [4], in test [5] and in test [6]. Besides, the compound was classed as inactive in test [7], in test [8], in test [9], in [10], in test [11] and in test [12]. In addition, the outcome in [13], in [14] and in test [15] was inactive.
Consider `CCC(C)c1cc(C(C)(C)C)cc(-n2nc3ccccc3n2)c1O` (centres undefined), for which the call in test [16], in test [3], in test [4], in [5], in [6] and in test [7] was inactive. In addition, the compound was classed as inactive in [17], in [18], in test [11] and in [12].
Regarding `CC1(C)C(=O)NC(=O)NC1=O`, the result in test [16], in test [1], in [3], in test [6], in test [8] and in test [17] was inactive. Further, the compound was called inactive in [10], in test [11], in test [19], in test [12], in test [13] and in test [14]. For the same compound, in test [15], the compound was classed as inactive.
For orientation: AC50 means the concentration at which the activity in the assay is half-maximal. Turning to `C[C@]12CC[C@H](O)C[C@H]1CC[C@@H]1[C@@H]2C[C@@H](O)[C@]2(C)[C@@H](C3=CC(=O)OC3)CC[C@]12O`, the concentration at half-maximal activity (AC50) in test [16] is 0.72 µM (active); in test [1], 3.46 µM (active); in test [2], 8.76 µM (active); in test [4] it was 8.56 µM (active); in [5], 7.98 µM (active); in test [6], 0.513 µM (active). Besides, the AC50 in test [8] is 1.74 µM (active); in [20], 1.78 µM (active). Besides, the compound was called inactive in test [3], in test [7], in test [9], in test [17], in [18] and in test [11]. The call in [19] and in test [12] was inactive.
